Values joined by “and” are separate entries in the source; they are usually repeats but may differ in a detail not shown here. Equal values may be shown once. Unmarked numbers belong to inactive results. Results filed as inconclusive are left out. Active and inactive are the calls of the source. Unless noted, the call rests on the fitted dose curve; in most records, active means well fitted curve in the direction sought with a large enough effect in the repeat runs; inconclusive means weak or mixed curves; inactive means no such curve, though single readings can be large; an effect the other way counts as inactive or inconclusive.

The nature of test [1]: qHTS assay for small molecules that induce genotoxicity in human embryonic kidney cells expressing luciferase-tagged ATAD5 (AID 651632). Further: nearly all actives have a fitted effect of over 15% in size. The procedure, abridged:
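ATAD5-luc HEK293T, 2,000 cells/well; cpd or DMSO pin-transferred; 16 hr, 37C/5% CO2; Amplite 30 min RT; luminescence.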
(In qHTS, concentration-response curves come from the screen itself.)

The nature of test [2]: qHTS assay for small molecule agonists of the p53 signaling pathway - cell viability (AID 651633; calls by dose curve; further: nearly all actives have a fitted effect of over 30% in size; further: potency means the concentration at half of the fitted maximal effect;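 on activity change, negative = cytotoxicity: p53RE-bla HCT reporter cells with a stable beta-lactamase p53 reporter; series mostly up to about 83 µM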). The method, boiled down: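 Viability counter-read: CellTiter-Glo luminescence (30 min, room temperature) in the same p53RE-bla plates. These plates had been exposed to compounds for 16 h at 37 C.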
Test [3] is described as follows: qHTS assay for small molecules that induce genotoxicity in human embryonic kidney cells expressing luciferase-tagged ATAD5 - cell viability (AID 651634; calls by dose curve; further: nearly all actives have a fitted effect of over 25% in size; further: potency means the concentration at half of the fitted maximal effect). The procedure, abridged: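 Fluorescence from CellTiter-Fluor, reporting protease activity within live cells, served as the viability read-out. HEK293T cells carrying luciferase-tagged ATAD5 had been treated with compound for 15.5 hr at 37C.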

Test [4] is described as follows: qHTS assay for small molecule disruptors of the mitochondrial membrane potential (AID 720635). Further: potency means the concentration at half of the fitted maximal effect. The procedure, abridged: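 Mitochondrial membrane potential tracked with Mito-MPS dye, red aggregates (ex 540/em 590 nm) against green monomers (ex 490/em 535 nm). Compound treatment 1 hr at 37C, dye 30 min in HepG2.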
Test [5] is described as follows: qHTS assay to test for compound auto fluorescence at 590 nm (red) in HepG2 cells (AID 720674). The method, boiled down:
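We screened compounds on adherent HepG2 cells, incubating them for an hour at 37 C in 5% CO2 before reading emission at 590 nm under 540 nm excitation; values reflect equivalence to Rose Bengal sodium fluorescence.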

Test [6] in a line: qHTS assay to test for compound auto fluorescence at 535 nm (green) in HepG2 cells (AID 720675).
Test [7] is described as follows: qHTS assay to test for compound auto fluorescence at 460 nm (blue) in HEK293 cells (AID 720678). The procedure, abridged:
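Intrinsic compound fluorescence is recorded in live HEK293 cultures after overnight incubation at 37C, 5% CO2, using excitation 405 nm and emission 460 nm. Values are referenced to triamterene.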

A short description of test [8]: qHTS assay to test for compound auto fluorescence at 590 nm (red) in HEK293 cells (AID 720679). The method, boiled down: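 Red autofluorescence, HEK293 cells: 2,000 cells/well; attach 4-5 hr 37C; add 23 nL cpd or DMSO; incubate o/n 37C 5% CO2; read Ex540/Em590; Rose Bengal sodium reference.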
Test [9] can be described thus: qHTS assay to test for compound auto fluorescence at 535 nm (green) in HEK293 cells (AID 720680).
Test [10] is described as follows: qHTS assay to test for compound auto fluorescence at 460 nm (blue) in HEK293 cell free culture (AID 720681). The method, boiled down:
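Blue fluorescence (Ex 405/Em 460 nm, triamterene-equivalent) was read immediately after pin transfer of compound or DMSO into medium (DMEM, 10% FBS) without cells.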

Test [11] is described as follows: qHTS assay to test for compound auto fluorescence at 535 nm (green) in HEK293 cell free culture (AID 720682). The method, boiled down:
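Intrinsic compound fluorescence is measured in culture medium containing 10% FBS, with excitation at 485 nm and detection at 535 nm, referenced to fluorescein.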

Test [12] can be described thus: qHTS assay to test for compound auto fluorescence at 590 nm (red) in HEK293 cell free culture (AID 720683). The method, boiled down: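 Red-channel autofluorescence of compounds in culture medium (DMEM, 10% FBS), no cells, measured at 540/590 nm. Rose Bengal sodium is the reference fluorophore for equivalence.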
The nature of test [13]: qHTS assay to test for compound auto fluorescence at 590 nm (red) in HepG2 cell free culture (AID 720684). The procedure, abridged:
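Plate contents were MEM with 10% FBS plus test compound or DMSO, no cells. Fluorescence was recorded with 540 nm excitation and 590 nm emission.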

The nature of test [14]: qHTS assay to test for compound auto fluorescence at 460 nm (blue) in HepG2 cell free culture (AID 720685). The procedure, abridged: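 Compound (23 nL) or DMSO pinned into cell-free MEM with 10% FBS; blue fluorescence read at 405/460 nm excitation/emission, expressed as auto-fluorescence equivalency to triamterene.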
The nature of test [15]: qHTS assay to test for compound auto fluorescence at 535 nm (green) in HepG2 cell free culture (AID 720686).
The nature of test [16]: qHTS assay to test for compound auto fluorescence at 460 nm (blue) in HepG2 cells (AID 720687). The procedure, abridged:
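Blue-channel autofluorescence (Ex/Em 405/460 nm, triamterene-equivalent) was measured after 1 hr compound exposure at 37 C, 5% CO2. Cells were HepG2, plated overnight at 37 C in MEM plus 10% FBS.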

In test [17] the target is Glucocorticoid receptor (Homo sapiens) (UniProt P04150). Nature of the test: qHTS assay to identify small molecule agonists of the glucocorticoid receptor (GR) signaling pathway (AID 720691; active means well fitted activation curve with a large enough effect in the signal ratio in the repeat runs, not every such curve was filed as active; the % refers to the signal ratio). The procedure, abridged: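 Fluorescence intensity from LiveBLAzer B/G FRET substrate (2 h, room temperature) reports beta-lactamase expression driven by the glucocorticoid response element in GR-bla HeLa cells after 18 h compound exposure at 37 C.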

Test [18] shares this target. Nature of the test: qHTS assay to identify small molecule antagonists of the glucocorticoid receptor (GR) signaling pathway (AID 720692; active means well fitted inhibition curve with a large enough effect in the signal ratio in the repeat runs, not every such curve was filed as active; the % refers to the signal ratio). The method, boiled down: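 HeLa GR-bla cells; cmpd + dex 5 nM final, 18 h 37 C; LiveBLAzer B/G FRET substrate 2 h RT; fluorescence intensity read. Antagonist mode, qHTS.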
Test [19] can be described thus: qHTS assay for small molecule disruptors of the mitochondrial membrane potential - cell viability (AID 720634; calls by dose curve; further: nearly all actives have a fitted effect of over 20% in size; further: potency means the concentration at half of the fitted maximal effect;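 on activity change, negative = cytotoxicity: human HepG2 liver cancer cells; series mostly up to about 83 µM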). The procedure, abridged: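 Cells: HepG2, 2,000/well, attached overnight. Compound 1 hr, 37 C/5% CO2. +m-MPI dye, +CellTiter-Glo 30 min RT. Readout: luminescence (ATP).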
On the % scale 0 is the no-effect control and ±100 the full control effect.

Chain of Glucocorticoid receptor (Homo sapiens) (P04150 whole entry, looked up): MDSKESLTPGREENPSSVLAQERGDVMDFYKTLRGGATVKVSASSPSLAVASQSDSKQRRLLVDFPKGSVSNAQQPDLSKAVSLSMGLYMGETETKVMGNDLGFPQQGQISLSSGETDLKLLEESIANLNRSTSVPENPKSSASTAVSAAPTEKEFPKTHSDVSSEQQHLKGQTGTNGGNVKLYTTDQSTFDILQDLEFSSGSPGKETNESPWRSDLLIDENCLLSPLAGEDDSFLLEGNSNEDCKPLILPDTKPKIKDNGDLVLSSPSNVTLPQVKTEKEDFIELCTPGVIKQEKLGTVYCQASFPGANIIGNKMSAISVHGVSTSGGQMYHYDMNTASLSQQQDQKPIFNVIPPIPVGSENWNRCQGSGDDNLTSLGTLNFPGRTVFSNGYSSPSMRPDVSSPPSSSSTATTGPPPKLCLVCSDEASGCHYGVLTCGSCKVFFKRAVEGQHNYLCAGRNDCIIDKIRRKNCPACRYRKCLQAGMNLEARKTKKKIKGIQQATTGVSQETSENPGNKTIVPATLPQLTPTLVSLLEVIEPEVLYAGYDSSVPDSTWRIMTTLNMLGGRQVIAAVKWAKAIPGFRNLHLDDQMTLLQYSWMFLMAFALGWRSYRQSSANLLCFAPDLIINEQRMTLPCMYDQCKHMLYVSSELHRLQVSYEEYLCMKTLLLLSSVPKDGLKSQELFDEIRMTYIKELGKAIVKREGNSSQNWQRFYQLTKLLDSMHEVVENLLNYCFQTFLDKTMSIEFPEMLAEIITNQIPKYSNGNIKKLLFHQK

`O=C(O)O`: the figures for the activation in test [1] and in [17] were 4.66% [at 8.08 µM] and -0.133% [at 6.9 µM], respectively. Further, the activity change, negative = cytotoxicity in test [2] was 14.5% [at 8.08 µM]. In [3], the activity, negative = cytotoxicity was 16.8% [at 8.08 µM]. In addition, the ratio activity, negative = MMP loss in [4] is 7.15% [at 8.08 µM]. The fluorescence, relative to Rose Bengal in test [5] was -0.453% [at 3.72 µM]. Also, the fluorescence, % of fluorescein control was -0.0364% [at 3.72 µM] in [6] and 0.0195% [at 3.72 µM] in test [15]. Moreover, the fluorescence, % of triamterene in test [7] is -0.0075% [at 3.72 µM]. In addition, the fluorescence, % of fluorescent control is 0.462% [at 3.72 µM] in test [8]; 0.0957% [at 3.72 µM] in [10]; -0.0236% [at 3.72 µM] in test [12]; 0.0077% [at 3.72 µM] in [14]; -0.0691% [at 3.72 µM] in [16]. In [9], the fluorescence, % of fluorescein is -0.0067% [at 3.72 µM]. The activity change in test [11] was -0.0576% [at 3.72 µM, active compounds read high]. In test [13], the fluorescence, % of Rose Bengal is 0.0094% [at 3.72 µM]. In test [18], the activity change, negative = inhibition is -1.88% [at 7.04 µM].

Take `Oc1ccccc1O`: the Potency result in [1], in test [3], in test [4], in test [5], in test [6] and in test [7] was “inactive” throughout. Besides, the Potency entry in [8], in [9], in test [10], in [11], in [12] and in [13] was “inactive” in each case. Besides, the Potency result in test [14], in test [15], in test [16] and in test [17] was “inactive” each time. The Potency in test [2] was 43.8 µM (active) and 30.6 µM (active).

Take `OCCN1CCN(CCCN2c3ccccc3Sc3ccc(C(F)(F)F)cc32)CC1`: the Potency result in test [1], in test [19], in test [5], in test [6], in [7] and in test [8] was “inactive” in each case. Moreover, the Potency entry in [9], in [10], in [11], in test [12], in [13] and in [15] was “inactive” throughout. For the same molecule, the Potency entry in test [16] and in test [17] was “inactive” each time. In addition, the Potency in test [2] is 26.6 µM (active).

As for `Nc1nc(N)nc(-c2cc(Cl)ccc2Cl)n1`, the Potency result in test [1], in [2], in test [3], in [4], in test [5] and in [6] was “inactive” throughout. In addition, the Potency entry in test [7], in test [8], in test [9], in [10], in test [11] and in test [12] was “inactive” in each case. In addition, the Potency entry in [13], in test [14], in test [15], in test [16], in test [17] and in test [18] was “inactive” each time.

Consider `CC(C)=CCC1=C(O)c2ccccc2C(=O)C1=O`, for which the Potency result in test [1], in test [5], in [6], in test [7], in [8] and in [9] was “inactive” throughout. The Potency entry in [10], in [11], in test [12], in test [13], in [14] and in [15] was “inactive” in each case. Moreover, the Potency entry in test [16] and in test [17] was “inactive” each time. The Potency in test [3] was 54.2 µM (active); in test [19] it was 54.2 µM (active); in test [4], 24.2 µM (active).

As for `Clc1ccnc(Cl)n1`, the Potency result in [1], in test [2], in test [3], in test [5], in [6] and in [7] was “inactive” each time. Besides, the Potency result in test [8], in [9], in [10], in [11], in [12] and in [13] was “inactive” throughout. Also, the Potency entry in [14], in [15], in test [16], in test [17] and in test [18] was “inactive” throughout.

For `CCCCCCCCCCC[C@@H](C[C@@H]1OC(=O)[C@H]1CCCCCC)OC(=O)[C@H](CC(C)C)NC=O`, the Potency entry in test [1], in test [2], in test [3], in test [5], in test [6] and in test [7] was “inactive” each time. For the same molecule, the Potency result in test [8], in test [9], in test [10], in test [11], in [12] and in test [13] was “inactive” in each case. The Potency entry in test [14], in test [15], in [16] and in [17] was “inactive” throughout.
